Results from PubChem BioAssay AID2318 (National Center for Advancing Translational Sciences (NCATS), 2010).
Some of the results follow. A call without a number means that no potency is given here. Results filed as inconclusive are left out. Calls of active or inactive are those of the source. Calls follow the shape of the full dose curve.

Experiment: Cycloheximide Counterscreen for Small Molecule Inhibitors of Shiga Toxin (Confirmatory)
Conditions: protein synthesis reporter, Shiga toxin assay; series mostly up to 38.3 µM
Potency is read from the fitted curve at half-maximal effect.

Structure (SMILES) | Potency
Nc1nonc1C(=O)NCCc1ccccc1 | inactive
COc1ccc(C(=O)Nc2ccccc2C(=O)NCc2ccco2)cc1 | inactive
CSCc1cc(N2CCOCC2)nc(SCc2ccc(Cl)cc2Cl)n1 | inactive
O=C(COC(=O)c1cccs1)Nc1ccccc1Cl | inactive
CN(Cc1nc2ccc(F)cc2[nH]1)Cc1nc(CC2CC2)no1 | inactive
CCCc1nc2ccccc2c(=O)n1NC(=O)c1c(O)c2ccccc2[nH]c1=O | inactive
Cc1ccc(-c2cc(C(=O)N3CCc4ccccc4C3)no2)cc1 | inactive
COc1ccc(N(CCC#N)S(=O)(=O)c2ccc(Cl)cc2)cc1 | inactive
Cc1cc(C(=O)COC(=O)C2CC2)c(C)n1-c1ccc(F)cc1 | 2 µM (active)
C=CCNC(=O)c1ccc(C)c(Br)c1 | inactive
CCOc1ccc(NC(=O)Nc2ccc(N(C)C(C)=O)cc2)cc1 | inactive
O=C(c1cc(-c2cccc(O)c2)on1)N1CCc2ccccc2C1 | inactive
COc1ccc(S(=O)(=O)Nc2ccc3c(c2)OCO3)cc1Cl | inactive
CC(=O)c1ccc(N2CCN(C(=O)c3ccc4nc[nH]c4c3)CC2)cc1 | inactive
COc1ccccc1N1N=C(c2cccs2)CC1c1ccccc1 (stereo not drawn) | inactive
Cc1nc(SCC(=O)Nc2cc(C)on2)c2c3c(sc2n1)CCCC3 | inactive
COc1ccc(-c2noc(COc3ccc(Cl)c(C)c3)n2)cc1 | inactive
CCN1CCN(Cc2c(O)ccc3c(=O)c(-c4ccc(OC)c(OC)c4)c(C(F)(F)F)oc23)CC1 | inactive
